PubChem BioAssay AID743266 (National Center for Advancing Translational Sciences (NCATS), 2014)
Several values for one entry are separate records, joined by “and”; a condition that tells them apart may be missing. Equal values may be shown once. Out of some 410,000 compounds screened, about 310 (0.076%) were called active. Inconclusive results (about 2%) are left out. The sample holds actives, similar compounds and a random draw of the others, so the mix is not that of the screen. The call rests on the fitted dose curve; in most records, active means well fitted activation curve with a large enough effect; inconclusive means small, poorly fitted or top-dose-only effect, or another doubt; inactive means no such curve, though single readings can be large or run the other way. The source holds several records for some structures; these can differ, active in one and inactive in another.

target: Parathyroid hormone/parathyroid hormone-related peptide receptor (Homo sapiens) (UniProt Q03431); experiment: qHTS for PTHR1 Agonists: Primary Screen; conditions: HEK293 GP2 PTHR1 cells, GloSensor cAMP luminescence, 1 h; series mostly up to 115 µM; further: nearly all actives have a fitted effect of over 55% in size
Sequence (Q03431 whole entry, looked up): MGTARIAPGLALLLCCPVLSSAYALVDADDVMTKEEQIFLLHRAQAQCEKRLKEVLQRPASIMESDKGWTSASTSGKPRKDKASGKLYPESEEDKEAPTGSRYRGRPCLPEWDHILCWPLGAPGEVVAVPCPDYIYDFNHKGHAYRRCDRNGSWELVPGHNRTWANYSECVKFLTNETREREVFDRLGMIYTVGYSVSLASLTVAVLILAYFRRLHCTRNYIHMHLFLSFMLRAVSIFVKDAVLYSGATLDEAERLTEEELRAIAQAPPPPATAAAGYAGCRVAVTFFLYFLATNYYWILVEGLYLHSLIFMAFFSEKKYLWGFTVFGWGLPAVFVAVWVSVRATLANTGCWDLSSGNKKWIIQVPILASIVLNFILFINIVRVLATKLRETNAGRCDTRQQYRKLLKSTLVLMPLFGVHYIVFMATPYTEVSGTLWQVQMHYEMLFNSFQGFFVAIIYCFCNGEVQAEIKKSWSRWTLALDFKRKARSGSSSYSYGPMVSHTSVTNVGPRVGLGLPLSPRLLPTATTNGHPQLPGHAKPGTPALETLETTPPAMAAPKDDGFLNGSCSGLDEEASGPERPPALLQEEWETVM
Description: The goal of the proposed studies is to discover new compounds that act as potent agonists on the parathyroid hormone receptor type-1 (PTHR1). The PTHR1 plays critical roles in maintaining blood calcium and phosphate levels, as well as in controlling bone remodeling. PTHR1 agonists could thus be useful for treating diseases such as hypoparathyroidism and osteoporosis. In the former disease, an agonist drug would help maintain normal blood calcium and phosphate levels under conditions of parathyroid hormone deficiency. In the latter disease, an agonist drug would stimulate new bone formation and thus reduce the risk of fracture, under conditions of bone fragility, as occurs in aging.
To that end, we performed a quantitative high-throughput screening (qHTS) of the Molecular Libraries Probe Centers Network (MLPCN) compound libraries at the NIH Chemical Genomics Center (NCGC) for the parathyroid hormone receptor type-1 (PTHR1) using a unique HEK-293-derived cell line (GP2) that expresses the PTHR1 and a glosensor cAMP reporter construct.
NIH Molecular Libraries Probe Production Centers Network [MLPCN]
NIH Chemical Genomics Center [NCGC]
Assay Submitter (PI): Thomas Gardella, Massachusetts General Hospital
4 microL are dispensed into a 1536-well micro plate to yield 3,000 cells/well. The plates are then incubated overnight, after which 4 microL of 0.5 mM of BIoTium Luciferin plus 0.5 mM IBMX are added. They are then incubated at 37 degree for one hour before 23 nL of compounds are added through pinning and then incubated at 37 degree again for another hour. After the plates are kept at room temperature for 15 min before they are read on the ViewLux to measure luminescence.
Potency means the concentration at half of the fitted maximal effect.

Potency, active:
CCCCSc1ncnc2c1sc1nc(N3CCOCC3)c3c(c12)CCCC3 79.4 µM

Potency, inactive:
COc1ccc(OCCn2cc(C(=O)C3CCCCC3)c3ccccc32)cc1
CCOc1ccc(C2C(C(=O)Nc3ccc(Cl)cc3)=C(C)Nc3nc(C(F)(F)F)nn32)cc1 (stereo not given)
CCC(=O)N1CCc2cc(CNC(=O)Nc3ccccc3Cl)ccc21
Cc1ccsc1CN(C(=O)c1oc2ccc(Br)cc2c1C)C1CCS(=O)(=O)C1 (stereo not given)
COc1cccc(CNC(=O)C2CCC(CNS(=O)(=O)c3cccs3)CC2)c1 (stereo not given)
COc1ccc(Cn2cc(C(=O)c3ccc(C)cc3)c(=O)c3cc(OC)c(OC)cc32)cc1
COc1ccccc1CNC(=O)Cn1nc(C)c2nn(-c3ccc(Cl)cc3)c(C)c2c1=O
COc1cccc(NC(=O)N2CCN(C(=O)c3nsc4ccccc34)CC2)c1
CCN(CC)S(=O)(=O)c1ccc2c(c1)c(=O)c(C(=O)N1CCN(c3cccc(Cl)c3)CC1)cn2C
CCCC(=O)N1CCN(c2nc3c(OC)ccc(C)c3s2)CC1
COc1ccc(S(=O)(=O)N2CCN(c3ccc(F)cc3)CC2)cc1-c1noc(C)n1
CCN(CC)c1ccc(NS(=O)(=O)c2cc(-c3cc(C)no3)ccc2C)c(C)c1
CCCCN(CC)CCCNC(=O)c1nn(C)c2c1CS(=O)(=O)c1ccccc1-2
O=C(CCS(=O)(=O)c1cc(Br)cc2c1N(C(=O)C1CC1)CC2)Nc1ccc(C(F)(F)F)cc1
CCN(CC)C(=O)CSc1nc2cc3c(cc2c(=O)n1CCCC(=O)NCc1ccc2c(c1)OCO2)OCO3
CC1CCCN(c2csc3ccc(F)cc3c2=O)C1 (stereo not given)
Cc1ccc(SCC(=O)Nc2ccc3oc(-c4ccccc4F)nc3c2)cc1
COc1ccc(NC(=O)C2CCN(c3ccc(Sc4ccc(C)cc4)nn3)CC2)c(OC)c1
Cc1ccccc1NC(=O)Cn1cc(C(=O)c2cccs2)c2ccccc21
CCC1=Nc2cc(C(=O)NCCCOC(C)C)ccc2Sc2ccc(C)cc21
CCCCC(=O)OC1=CN(Cc2ccccc2)S(=O)(=O)c2ccccc21
Cc1nc(SCC(=O)Nc2ccc(C(=O)O)cc2)n[nH]1
COc1ccc(N2CCN(Cc3nc4c(c(=O)[nH]c(=O)n4C)n3Cc3ccc(Cl)cc3)CC2)cc1
COCCNS(=O)(=O)c1cc(-c2nn3c(C)nnc3c3ccccc23)ccc1C
CC1CCN(S(=O)(=O)c2ccc3c(c2)N(CC(=O)NCc2ccccc2Cl)C(=O)CO3)CC1
COc1ccc(C2(Nc3cccc(F)c3)C(=O)c3ccccc3C2=O)cc1
CCN1CCN(CCCNC(=O)c2cnn(-c3ccc(C)cc3C)c2C2CCN(C(=O)OC(C)(C)C)CC2)CC1
NS(=O)(=O)c1ccc(CCNC(=O)CCCCCn2c(=O)[nH]c3ccccc3c2=O)cc1
Cn1c(=O)[nH]c(=O)c2c1nc(NCCc1ccccc1)n2Cc1ccc(F)cc1
CCOc1ccc(OCC)c(NS(=O)(=O)c2ccc3[nH]c(=O)ccc3c2)c1
O=S(=O)(NCC(c1ccco1)N1CCOCC1)c1cc(F)ccc1F (stereo not given)
CC1=C(c2ccc(C)c(C)c2)S(=O)(=O)NC1=NCc1ccccc1Cl
COc1ccc(CCNc2nc3c(-c4cccc(F)c4)nnn3c3ccccc23)cc1OC
CCOC(=O)N1CCc2c(sc3c2C(=O)NC(c2ccccc2F)N3)C1 (stereo not given)
Cc1cccc(N2CCN(c3ccc(C(=O)O)cc3NC(=O)c3ccccc3F)CC2C)c1 (stereo not given)
COc1ccccc1CN1CCC(CNC(=O)c2cnn(-c3cccc(Cl)c3)c2C2CCN(C(=O)OC(C)(C)C)CC2)CC1
COC(=O)c1cc(NC(=O)c2sc3ccccc3c2Cl)cc(C(=O)OC)c1
CCCn1c2ccccc2c2cnn(CC(=O)N(C)c3ccccc3CC)c(=O)c21
CCC(CC)c1nn2cc(-c3ccccc3)nc2s1
CCOc1ccc(C(=O)c2cn(Cc3ccccc3OC)c3ccc(F)cc3c2=O)cc1
Cc1c(C(=O)NCc2ccccc2Br)oc2ccc3c(c12)C(=O)CC(C)(C)O3
C=Cc1ccc(Cn2c(C(=O)O)c(CNC3CCCC3)c3ccc(C)cc32)cc1
COc1ccccc1C(=O)Nc1c(C(=O)N(C)Cc2ccccc2)sc2nc(C)c(Cl)c(C)c12
COc1ccc(C)cc1NC(=O)C(=O)NCCc1sc(-c2cccc(C)c2)nc1C
COc1cc(NC(=O)CCn2nc(C)cc2C)cc(OC)c1OC
COc1ccc(-n2nc(C(=O)NCCc3ccc(Cl)cc3)c3c4ccccc4n(C)c3c2=O)cc1Cl
CCc1ccc(NC(=O)CCS(=O)(=O)c2cc3c(cc2Cl)NC(=O)CO3)cc1
CCN(Cc1ccccc1)Cc1c(O)ccc2c(=O)c(-c3ccc(Cl)cc3Cl)coc12
COc1ccc(OC)c(NC(=O)CN2CCCN(Cc3cc(C)ccc3C)S2(=O)=O)c1
COC(=O)c1cc(NC(=O)CCc2c(C)nc3c4c(C)cc(C)nc4nn3c2C)cc(C(=O)OC)c1
CSc1nn(Cc2cccc(C)c2)c(N)c1S(=O)(=O)c1ccccc1
CCCCN(C)CCCNC(=O)CN1N=C(c2ccc(OC)cc2)CCC1=O
O=C(NCCc1ccccc1)c1ccc2c(c1)N(Cc1ccc(F)cc1)C(=O)c1ccccc1S2(=O)=O
Cn1c(COc2ccccc2C(C)(C)C)nc2ccccc21
CCOc1ccc(CNCc2c(C(=O)O)c(C)n(Cc3cccc(OC)c3)c2C)cc1OC
COc1ccccc1N1CCN(CCCNC(=O)c2cnn(-c3ccccc3Cl)c2C2CCN(C(=O)OC(C)(C)C)CC2)CC1
COc1ccc2c(c1)c(N1CCCC1=O)c(C(=O)Nc1ccc(OC)c(Cl)c1)n2C
Cc1cc(C)cc(NC(=O)Cn2c(=O)c3ccccc3n3nncc23)c1
CCCn1c2ccccc2c2cnn(CC(=O)NCCCN3CCCCC3CC)c(=O)c21 (stereo not given)
CCC(=O)N1c2ccccc2CC1C(=O)N1CCN(c2ccccc2F)CC1 (stereo not given)
Cc1ccc(-c2nc3cccc(C)n3c2Nc2ccc3c(c2)OCCO3)cc1
O=C(NC1CCCCC1)c1ccc(Cn2c(SCc3ccccc3)nc3cccnc32)cc1
Cc1cccc(N2CCN(C(=O)Cn3ncc4c5ccccc5n(C)c4c3=O)CC2C)c1 (stereo not given)
CC(C)c1ccc(NC(=O)c2ccc(Cn3nc(N4CCN(c5ccccc5)CC4)ccc3=O)o2)cc1
CCN(C(=O)Cn1cnc2sc(C)c(S(=O)(=O)N3CCN(c4ncccn4)CC3)c2c1=O)c1ccccc1F
COc1ccc2c(c1)c(=O)c(C(=O)c1ccccc1)cn2CC(=O)Nc1ccc2c(c1)OCCO2
CCOC(=O)C1CCN(c2ncnc3c2c(-c2ccccc2)cn3-c2cccc(C)c2)CC1
CCOC(=O)c1c(C)[nH]c(CCC(=O)NCCCN2CCN(c3cccc(Cl)c3)CC2)c1C
CCN(C(=O)Cn1c(=O)nc(-c2ccccc2)c2cc(Cl)ccc21)c1cccc(C)c1
COc1ccc(-n2c(SCC(=O)Nc3ccc(Cl)c(C)c3)nc3n[nH]c(C)c3c2=N)cc1
COc1ccccc1-c1cc2nc(C)c(CCC(=O)NC3CCCCC3)c(C)n2n1
CCc1nc2sc3c(Cl)ncnc3c2c2c1CCCC2
Fc1ccc(-n2ncc3c(Nc4ccc(Oc5ccccc5)cc4)ncnc32)cc1
Cc1c(NC(=O)c2cc(=O)c3ccccc3o2)c(=O)n(-c2ccccc2)n1C
Cc1ccn2c(Nc3ccc4c(c3)OCCO4)c(-c3ccc(C)s3)nc2c1
COc1ccc(NC(=O)Cn2c(=O)cc(C)c3c(C)nn(-c4cccc(Cl)c4C)c32)cc1OC
Cc1[nH]c2ccccc2c1C(c1ccccc1)c1cccs1 (stereo not given)
Cc1ccc(C)n1-c1nnc(N2CCC(C(=O)NCc3ccccc3Cl)CC2)s1
CSc1ccc(CCNC(=O)c2cnn(-c3ccccc3)c2-n2cccc2)cc1
COc1ccc(N(C)C(=O)C2CCN(S(=O)(=O)c3cc(Br)cc4c3N(C(C)=O)CC4)CC2)cc1
CCOc1ccc(OCC)c(NC(=O)c2c(C)nn(-c3ccccc3)c2-n2cccc2)c1
O=C(Cn1nc(C(F)(F)F)c2c1CCCC2)Nc1ccc(Cl)cc1
Cc1ccc(Cn2c(=O)n(-c3ccc(C)cc3)c(=O)c3c2c2cc(C)ccc2n3C)cc1
CCOCCCNC(=O)c1cn(CC)c2ccc(S(=O)(=O)N3CCc4ccccc4C3)cc2c1=O
COc1cc(C(=O)NCCS(=O)(=O)N2CCN(c3ccccc3)CC2)cc(OC)c1OC
Cc1ccc(C)c(NC(=O)Cn2ccn(-c3ccc(F)cc3)c(=O)c2=O)c1
COc1ccc(N2CCN(S(=O)(=O)c3ccc(-c4coc(C)n4)cc3)CC2)cc1
CCc1nc2c(cnn2-c2ccc(C)cc2)c(=O)n1-c1ccc(C)cc1
CC(=O)N1c2ccc(S(=O)(=O)N3CCCCCC3)cc2CC1C(=O)NCc1ccccc1C (stereo not given)
Cc1nn2c(=O)cc(COC(=O)CNC(=O)c3ccc(F)cc3)nc2s1
Cc1c(Cl)cccc1NC(=O)N1CCN(C(=O)c2nsc3ccccc23)CC1
CSc1nc(-c2ccc(F)cc2)nc2c1Cc1c(CO)cnc(C)c1O2
COc1cccc2c1cc1c(=O)n(CC(=O)N3CCN(c4ccccc4)CC3)nc(C)n12

Potency, inactive and 25.1 µM (active):
CCC1CCCCN1CCCNC(=O)c1cc2c(Cl)nc3ccccc3c2s1 (stereo not given)
